Test results as given in PubChem BioAssay AID720541 (National Center for Advancing Translational Sciences (NCATS), 2013).
Values joined by “and” are separate entries in the source; they are usually repeats but may differ in a detail not shown here. Equal values may be shown once. The whole screen tested about 1,300 compounds, of which about 420 (32%) were called active. Roughly 32% stayed inconclusive and do not appear here. Calls come from the whole dose curve; as a rule, active = well fitted inhibition curve with a large enough effect; inconclusive = small, poorly fitted or top-dose-only effect; inactive = no such curve, though single readings can be large or run the other way. This is one part of the list. Where a structure was tested more than once in an assay, its records may differ in their call.

target: C-terminal-binding protein 1 (Homo sapiens) (UniProt Q13363); test: qHTS for Inhibitors of the Phosphatase Activity of Eya2: Carboxyl-terminal binding protein (CtBP) Counterscreen for Cherry-picked Compounds; details: purified protein-protein binding, AlphaScreen, 3 h; series mostly up to 46.1 µM; activity change, negative = inhibition: at the top concentration; note: nearly all actives have a fitted effect of over 65% in size
Text: The Eya protein family is an essential co-activator of the Six1 transcription factor. Six1 is a developmental gene that is abnormally re-expressed in a large percentage of breast cancers. This over-expression plays a causal role in the initiation and metastatic development of breast cancers. The Eya family of protein is also found to contain a unique HAD phosphatase domain with protein tyrosine phosphatase activity which can potentially play a role in Six1-mediated breast tumorigenesis. Recently, Eya2 is found to dephosphorylate the histone variant H2AX and direct cells towards DNA repair instead of apoptosis in the event of DNA damage.
A 1536 well format, fluorescence based qHTS assay was developed and used to target the phosphatase activity of Eya2 (AID 488837). In addition, a CtBP counterscreen was developed using the AlphaScreen technology to evaluate compound selectivity to target […]. The data herein reports the activity of the cherry-picked compounds against the CtBP AlphaScreen. Compounds that are active or have > 100 fold selectivity vs. the Eya2 activity were excluded for further characterization. Inactivity is the desired outcome for the CtBP counterscreen.
NIH Chemical Genomics Center [NCGC]
NIH Molecular Libraries Probe Centers Network [MLPCN]
Assay Submitter (PI): Rui Zhao, University of Colorado Denver
Four microliters of reagent (25 nM GST-E1A, 25 nM CtBP-6x HIS) was dispensed in a 1536 well Greiner plates. Twenty-three nanoliter of test compounds (final concentration of 2.5 nM - 46 uM) and positive control E1A peptide inhibitor (final concentration of 0.14 nM - 4.6 uM) were added to the plates using the Kalypsys pintool equipped with a 1536 pin head. The plates was then incubated at room temperature for 2 hours followed by addition of 1 uL Alpha bead donor / acceptor mix (20 ug/mL final concentration). The assay plates were incubated for additional 1 hour at room temperature and protected from light. The AlphaScreen signal was obtained using the PerkinElmer EnVision plate reader using the 680 nm excitation and 520 - 620 nm emission filters. The data was normalized to the E1A peptide inhibitor for maximum inhibition and DMSO treated wells as negative control.
% is set by controls: 0 for no effect and ±100 for the full control effect; potency is the fitted concentration of half-maximal effect.

SMILES | activity change, negative = inhibition | Potency
COc1cc(C=NO)nc(-c2ccccn2)c1 |  | 1.07 µM (active)
C[C@H](O)[C@@H]1CN2CCc3c([nH]c4ccc(-c5ccc6c(c5)OCO6)cc34)[C@@H]2C[C@@H]1N(C)C(=O)NC1CCCCC1 | -13.4% (inactive) | 
OC(c1ccc(Cl)cc1)c1nccc2ccccc12 (stereo unspecified) | 9.19% (inactive) | 
Cc1ccc(C(=O)ON=C2CCN(c3ccc([N+](=O)[O-])cc3)CC2)cc1 | -16.2% (inactive) | 
CCC(=O)Nc1nc2c(OC)ccc(OC)c2s1 | -9.07% (inactive) | 
O=C(COC(=O)c1cc(S(=O)(=O)N2CCOCC2)ccc1O)Nc1ccc2c(c1)OCO2 | -29.9% (inactive) | 
COCCn1c(C)cc(C(=O)COC(=O)c2ccccc2Br)c1C | -24.1% (inactive) | 
CN(C)c1ccc2nc3ccc(=[N+](C)C)cc-3sc2c1 | 128% (inactive) | 
CCN(CC)CCNC(=O)c1ccc(N)cc1 | 3.53% (inactive) | 
CC1CCCN(S(=O)(=O)c2ccc(C(=O)Nc3nnc(-c4ccco4)o3)cc2)C1 (stereo unspecified) | -45.9% (inactive) | 
Cc1ccc(S(=O)(=O)NN2C(=O)/C(=C/c3cccc(F)c3)SC2=S)cc1 | -16.6% (inactive) | 
Cc1cc(NC(=O)c2cccc(N3C(=O)CCC3=O)c2)no1 | 5.6% (inactive) | 
Cc1csc(NC(=O)CSc2sc3c(O)cc(=O)[nH]c3c2C#N)n1 |  | 12 µM (active)
CCc1cc2c(=O)[nH]c(-c3ccccn3)nc2s1 |  | 1.9 µM (active)
CCCCC(=O)NC(c1cccc([N+](=O)[O-])c1)c1ccc2cccnc2c1O (stereo unspecified) | -69.6% (inactive) | 
CC1C(c2ccccc2)=Nn2c(=O)n(-c3ccccc3)c(=O)n21 (stereo unspecified) | -4.88% (inactive) | 
Cc1cc(NC(=O)CS(=O)(=O)c2cn(Cc3cccc(Br)c3)c3ccccc23)no1 | -9.1% (inactive) | 
CCN(CC)c1ccc(N=Cc2cc(Br)ccc2O)cc1 | 5.98% (inactive) | 
Cc1ccc(NC(=O)CSc2cccc3cccnc23)c(C)c1 |  | 9.53 µM (active)
CCC(C)Nc1nc(-c2ccccn2)nc2ccccc12 (stereo unspecified) |  | 9.53 µM (active)
COc1ccc(N2CCN(C(c3ccco3)c3sc4nc(C)nn4c3O)CC2)cc1 (stereo unspecified) | -20.4% (inactive) | 
O=C(Nc1nc2c(F)cc(F)cc2s1)c1ccc([N+](=O)[O-])o1 | -19.4% (inactive) | 
CCCC(=O)NC(=S)Nc1sc2c(c1C(N)=O)CCC2 | 34.4% (inactive) | 
CC(C)c1ccc(C2c3[nH]c4ccccc4c3C[C@H]3C(=O)N(c4ccccc4C(=O)N4CCC[C@H]4C(=O)O)C(=O)N23)cc1 (stereo partly specified) | -23.3% (inactive) | 

SMILES | activity change, negative = inhibition | Potency
CCOC(=O)c1nc(Nc2ccc(Nc3ccccc3)cc2)c2ccccc2n1 |  | 13.5 µM (active)
CC1CCN(CC2C(=O)O[C@@H]3C[C@@]4(C)CCC[C@H](C)C4=C[C@H]23)CC(C)(C)C1 (stereo partly specified) | -5.73% (inactive) | 
CCN(CC)C(=O)c1ccc(-c2nnc(Nc3ccc(C(=O)NC)cc3)c3ccccc23)cc1 |  | 16.9 µM (active)
Oc1ccccc1-n1c(-c2ccccc2)ccc1-c1ccccc1 | -11% (inactive) | 
Cc1cccc(NC(=O)COC(=O)c2cccc3c2C(=O)c2ccccc2C3=O)c1C | -11.7% (inactive) | 
COc1ccc(C(=O)N2CCOCC2)cc1S(=O)(=O)N1CCCc2ccccc21 | -3.75% (inactive) | 
Cc1sc2nc3ccc(N4CCCCC4)nn3c(=O)c2c1C |  | 13.5 µM (active)
Cc1ccc(NC(=O)c2ccc3c(c2)OCO3)cc1S(=O)(=O)N1CCOCC1 |  | 8.49 µM (active)
O=C(O)c1ccc(Nc2cnc3ccccc3n2)cc1 | -13.9% (inactive) | 
N#Cc1c2nc3ccccc3nc2n2cc(NC(=O)c3ccc(F)cc3)ccc12 |  | 3.79 µM (active)
CC1=C(C(=O)OC(C)C)C(c2ccc(N(C)C)cc2)C2=C(CC(C)(C)CC2=O)N1 (stereo unspecified) | -23.9% (inactive) | 
Cc1ccccc1NC(=O)CSc1ccc(-c2ccccn2)nn1 |  | 3.79 µM (active)
N#C/C(=C\c1ccc(OC(=O)c2ccc(Br)s2)cc1)c1nc2ccccc2[nH]1 | 2.83% (inactive) | 
Cc1cc(Nc2ccccc2C(=O)O)n(-c2cccc(Cl)c2)n1 |  | 7.57 µM (active)
Cc1cccc(C)c1OCc1cc(C(=O)N2CCN(c3ccccc3)CC2C)no1 (stereo unspecified) | 1.7% (inactive) | 
CCC(C)C(CO)NC(=O)/C=C/[C@H]1O[C@@H](n2cnc3c(NC(=O)c4ccccc4)ncnc32)[C@H](O)[C@@H]1O (stereo partly specified) | 2.64% (inactive) | 
COc1ccc(N2CCN(Cc3cc4c(cc3Br)OCCO4)CC2)cc1 |  | 12 µM (active)
C#Cc1cccc(NC(=O)CSc2nnc(-c3ccc(C(F)(F)F)cn3)o2)c1 |  | 15.1 µM (active)
CC(=O)Oc1cccc2c1C(=O)C1CC=CC(OC(C)=O)C1C2=O (stereo unspecified) |  | 9.53 µM (active)
COc1ccc(Br)cc1CNC(=O)c1ccc2c(c1)N(C)CCS2 | -24.5% (inactive) | 
CN(C)c1ccc(/C=C2\c3ccccc3-c3ccc(N(C)C)cc32)cc1 |  | 5.36 µM (active)
NNC(=O)c1nc[nH]c1C(=O)Nc1ccccn1 |  | 8.49 µM (active)
Cc1ccc(NC(=O)/C=C/c2ccc3c(c2)OCO3)cc1S(=O)(=O)N1CCOCC1 |  | 6.75 µM (active)
O=C(O)CSc1ccc2nnc(-c3cccnc3)n2n1 |  | inactive and 13.5 µM (active)

SMILES | activity change, negative = inhibition | Potency
CNc1cccc2c1C(=O)c1ccccc1C2=O |  | 2.39 µM (active)
CCCc1cc(=O)[nH]c(SCC(=O)Nc2ccc(C)cc2)n1 | 2.2% (inactive) | 
COc1cccc(NC(=O)c2ccc3c(c2)CCN3S(C)(=O)=O)c1 | -12.5% (inactive) | 
CCOC(=O)CN1C(=O)/C(=C2\SC(=S)N(NC(=O)c3cccnc3)C2=O)c2ccccc21 |  | 13.5 µM (active)
N#Cc1ccc(CSc2nnc(-c3c[nH]c4ccccc34)n2-c2ccccc2)cc1 | -10.5% (inactive) | 
Cn1ccc2c(N3CCCC3)cc3c(c21)C1CCC3C1 (stereo unspecified) |  | 15.1 µM (active)
O=C1c2ccccc2C(=O)c2c(Nc3ccc(CCO)cc3)ccc(O)c21 |  | 6.01 µM (active)
O=C(Nc1ccc2nc(-c3ccco3)c(-c3ccco3)nc2c1)N1CCCC1 |  | 16.9 µM (active)
COc1cc(/C=C2/C=Cc3ccccc32)ccc1N(C)C |  | 8.49 µM (active)
CCOc1ccc2c(c1)-c1c(ssc1=S)C(C)(C)N2C(=O)CSC1=NCCS1 |  | 15.1 µM (active)
COc1ccc(-n2nc(C)cc2Nc2ccccc2C(=O)O)cc1 |  | 7.57 µM (active)
CCOC(=O)C1CCN(C2=C(NS(=O)(=O)c3ccc(Br)cc3)C(=O)c3ccccc3C2=O)CC1 |  | 5.36 µM (active)
COc1ccc(NC(=O)CN(C)C(=O)c2cccc(-n3cccc3)c2)cc1 | -28.7% (inactive) | 
O=C(CC1(O)C(=O)Nc2ccccc21)c1ccccc1 (stereo unspecified) | 12.8% (inactive) | 
CN(C)c1ccc(/C=C2\C=Cc3ccccc32)cc1N |  | 13.5 µM (active)
O=C(Oc1cccnc1)c1ccc([N+](=O)[O-])cc1Cl | -23.8% (inactive) | 
Nc1nc2c(c(=O)[nH]1)C(c1ccccc1)C1=C(N2)c2ccccc2C1=O (stereo unspecified) |  | 1.69 µM (active)
COc1ccc(C(=O)/C=C/Nc2ccc(S(=O)(=O)Nc3nc(C)cc(C)n3)cc2)cc1OC |  | 12 µM (active)
Cc1cc(/C=C2\C(=N)N3N=C(CC(=O)N4CCOCC4)SC3=NC2=O)c(C)n1Cc1ccccc1 | -9.67% (inactive) | 
O=C(O)CCCCCNS(=O)(=O)c1cccc2c1C(=O)c1ccccc1C2=O |  | 5.36 µM (active)
Cc1cc(C(=O)O)ccc1-n1c(C)cc(C=C2C(=O)c3ccccc3C2=O)c1C | -10.9% (inactive) | 
CCN(CC)C(=O)c1ccc(O)c(OC)c1 | 10% (inactive) | 
CC1C=CCC2C(=O)N(c3ccc(OC(=O)c4cccs4)cc3)C(=O)C12 (stereo unspecified) | -14.7% (inactive) | 
c1ccc2cc(CSCc3nc4ccccc4[nH]3)ccc2c1 | -16.5% (inactive) | 

SMILES | activity change, negative = inhibition | Potency
CCC(=O)N1N=C(c2ccc(C)o2)CC1c1ccc(N(C)C)cc1 (stereo unspecified) | -29.7% (inactive) | 
O=C(Cn1c(C(=O)N2CCc3ccccc3C2)cc2sccc21)c1ccccc1 | -15.2% (inactive) | 
COc1ccc(NC(=O)c2ccc(COc3ccccc3)o2)c(OC)c1 | 1.73% (inactive) | 
CCOC(=O)c1c(C)oc2c1c(C=NCc1ccccn1)c(O)c1ccccc12 |  | 15.1 µM (active)
COC(=O)c1ccc(CSc2ccc3nnc(-c4ccccn4)n3n2)o1 |  | 7.57 µM (active)
O=C(/C=C\c1ccccc1)Oc1cccc2cccnc12 |  | 3.38 µM (active)
COc1cccc(-c2nnc(SCC(=O)Nc3cc(C)on3)o2)c1 |  | 12 µM (active)
CS(=O)(=O)c1ccc(C(=O)Nc2nc(-c3ccco3)c(-c3ccco3)s2)cc1 |  | 13.5 µM (active)
O=C(N[C@@H]1CC[C@H](CCn2cc(-c3ccccn3)nn2)O[C@@H]1CO)c1ccncc1 |  | 12 µM (active)
O=C(CNC(=O)c1[nH]cnc1C(=O)N[C@@H](Cc1ccccc1)C(=O)OCc1ccccc1)OCc1ccccc1 | -4.09% (inactive) | 
O=C1/C(=C\c2cccc([N+](=O)[O-])c2O)SC(=S)N1Cc1ccccc1 |  | 8.49 µM (active)
Cc1ccc(S(=O)(=O)N2CCOCC2)cc1NC(=O)CSc1nnc2cc(C)c3ccccc3n12 |  | 13.5 µM (active)
O=C(Oc1ccc2ccc(=O)oc2c1)c1cccs1 | -6.55% (inactive) | 
O=C(O)c1cccc(N2C(=O)c3cccc(Oc4ccc(Cl)cc4)c3C2=O)c1 | 8% (inactive) | 
COCC(C)n1c(-c2ccc3c(c2)NC(=O)CO3)csc1=Nc1ccc(OC(F)F)cc1 (stereo unspecified) | -25.4% (inactive) | 
COc1ccc(Nc2nc(N)nc(CSC(=S)N3CCCCC3)n2)cc1 | -20.2% (inactive) | 
O=C(CSc1nnc2c(Cl)cc(Cl)cn12)NC1CCS(=O)(=O)C1 (stereo unspecified) | 4.22% (inactive) | 
Cc1csc(NC(=O)CSc2ccc(-c3ccccn3)nn2)n1 |  | 4.26 µM (active)
CCCCOC(=O)CCCc1ccc([N+](=O)[O-])cc1[N+](=O)[O-] | -29.8% (inactive) | 
COc1ccc(S(=O)(=O)c2c(O)c3ccc(C(=O)Nc4ccccc4F)cc3[nH]c2=O)cc1 |  | 0.757 µM (active)
O=C(O)/C=C/C(=O)Nc1ccc2c(c1)C(=O)c1ccccc1C2=O |  | 7.57 µM (active)
O=C(Nc1ccc(F)cc1)c1ccc2[nH]c(=O)c(=O)[nH]c2c1 |  | 1.9 µM (active)
COc1ccc(N2CCN(C(=O)c3cc(-c4cc(OC)ccc4OC)nc4ccccc34)CC2)cc1 |  | 13.5 µM (active)
COc1ccc(-c2csc(Nc3ccc(S(N)(=O)=O)cc3)n2)cc1OC |  | 15.1 µM (active)
